Results reported in PubChem BioAssay AID492952 (Southern Research Specialized Biocontainment Screening …, 2010).
Among all 2,300 compounds or so, about 1,500 (65%) were called active. How the calls were made is not given here. So high a share suggests a set chosen from earlier hits. This is one part of the list. Measured potencies and affinities stand elsewhere.

Assay: replicating M. tuberculosis growth inhibition, dose response, non-replicating M. tuberculosis project, H37Rv (AID 492952);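 further: Mycobacterium tuberculosis grown in culture; growth inhibition read after a week of incubation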
Conditions: series mostly up to 50 µM

| SMILES | outcome |
| --- | --- |
| CCCCSc1nnc(-c2cc(Br)ccc2N)c(=O)[nH]1 | inactive |
| C/C(=N\NC(=O)c1cccs1)c1ccc2c(c1)OCO2 | inactive |
| Cc1ccc(C(=O)CCNc2ccc(Br)cc2)o1 | inactive |
| CC(Cc1cccs1)NC(=O)c1cccc(Cl)c1 (stereo not drawn) | inactive |
| Cc1ccc(C(=O)CCNc2ccc(F)c(Cl)c2)o1 | inactive |
| Cc1ccc(NC(CC(=O)c2ccccc2)C(=O)O)cc1Cl (stereo not drawn) | inactive |
| COc1cc(C(=O)CCN2CCC(c3ccccc3)C2)cc(OC)c1OC (stereo not drawn) | inactive |
| CC(C)COc1ccc(C(=O)CCN2CCCCC2)cc1 | inactive |
| CC(C)Oc1ccc(C(=O)CCN2CCCCC2)cc1 | inactive |
| CCCCc1ccc(NS(=O)(=O)c2c(C)n(C)c(=O)n(C)c2=O)cc1 | inactive |
| C=C(C)C1CC=C(C)/C(=N/NC(=O)CNc2ccc(OCC)cc2)C1 (stereo not drawn) | inactive |
| CC1N(C)c2cccc3cccc(c23)N1C | inactive |
| CCCCCCCCCCn1ccc(=N)cc1 | inactive |
| CCc1ccc(OCCCC(=O)NCc2ccco2)cc1 | inactive |
| Nc1ccc2c(c1)oc1ccccc12 | inactive |
| CCOC(=O)c1cn(Cc2cccc(Cl)c2)nn1 | inactive |
| COc1cc(/C=C2\C(=O)N(c3ccc(S(N)(=O)=O)cc3)N=C2C)ccc1OC(=O)c1ccco1 | inactive |
| COc1cc(/C=N/Nc2ccc(Cl)c(C(=O)O)c2)ccc1OC(=O)c1ccco1 | inactive |
| O=C(COc1ccccc1)NNc1nc2ccccc2s1 | inactive |
| CC/C(=C\C=C\[C@@H]1C=C[C@@H]2CCC[C@H]2[C@@H]1C(=O)c1ccc[nH]1)[C@@H]1O[C@@H]([C@@H](C)C(=O)O)CC[C@@H]1C | inactive |
| Cc1cccc(NCc2ccc([N+](=O)[O-])s2)c1 | inactive |
| CCCc1nnc(-c2ccc(OC)cc2)o1 | inactive |
| CCc1ccc(C(=O)NC2CCCCC2)s1 | inactive |
| CCc1cc(C=NC2CCCCC2)c(O)s1 | inactive |
| CC(=O)c1c(O)cc(=O)n(-c2ccccc2)c1-c1ccc(C)cc1 | inactive |
| CCOC(=O)c1c(NC(=O)COC(=O)c2ccccn2)sc2c1CCC2 | inactive |

| SMILES | outcome |
| --- | --- |
| O=C(Oc1cccc([N+](=O)[O-])c1)c1ccc2c(=O)n3c(nc2c1)CCC3 | inactive |
| Cc1ccc2c(CC(=O)OCC(=O)Nc3ccc(Cl)cn3)coc2c1 | inactive |
| Cc1ccc(NC(=O)CN(C)C2CCCCC2)cc1Br | inactive |
| O=C(Nc1ccccc1N1CCCC1)c1cccc(F)c1 | inactive |
| O=C(Nc1ncccn1)c1ccc([N+](=O)[O-])o1 | inactive |
| Cc1noc(C)c1COc1ccc(C(=O)Nc2ccccn2)cc1 | inactive |
| O=C(Nc1ncccc1O)c1ccc(Oc2ccccc2)cc1 | inactive |
| O=C(Nc1cccnc1)c1ccc(-c2ccc(Cl)cc2)o1 | inactive |
| CCOC(=O)c1ccc(N=C2SC(C(=O)Nc3ccc(C(=O)O)cc3)CC(=O)N2Cc2cccs2)cc1 (stereo not drawn) | inactive |
| COC(=O)C1=C(C(=O)OC)C(c2cc(Cl)ccc2O)c2sc(=O)[nH]c2S1 (stereo not drawn) | inactive |
| Cc1ccc(SCCC(=O)OCC(=O)NCC2CCCCC2)cc1 | inactive |
| COc1ccccc1NC(=O)CCN1CCN(c2ccc(Cl)cc2)CC1 | inactive |
| CC(/C=C/c1ccc2c(c1)OCO2)=N/NC(=O)C1COc2ccccc2O1 (stereo not drawn) | inactive |
| CC(/C=C/c1ccco1)=N/NC(=O)c1ccc(C)nc1 | inactive |
| Cn1cccc1/C=N/NC(=O)c1ccco1 | inactive |
| O=C(N/N=C/c1ccc[nH]1)c1ccc(Cl)cc1 | inactive |
| O=C(N/N=C/c1ccc(Br)s1)c1cccnc1 | inactive |
| O=C(N/N=C/c1ccc[nH]1)c1cccnc1 | inactive |
| O=C(O)c1ccc(-n2nc(C(F)(F)F)c3c2CCCC3)cc1 | inactive |
| CCc1cc2c3c(c1)C(C)CC(C)(C)N3C(=O)/C2=C1\SC(=O)NC1=O (stereo not drawn) | inactive |
| COc1cccc(-c2nc(C=O)cs2)c1 | inactive |
| Cc1ccnc(-n2c(C)cc(/C=C3\C(=O)NC(=S)N(C)C3=O)c2C)c1 | inactive |
| Cc1cc(C=C2C(=O)N(C)C(=S)N(C)C2=O)c(C)n1-c1cccnc1 | inactive |
| CCCCCCCC(=O)NNC(=O)c1ccc(F)cc1 | inactive |
| Cc1ccc(S(=O)(=O)CCC(=O)Nc2nc(-c3ccncc3)cs2)cc1 | inactive |
| CCCCOc1ccc(NC(=O)CN2CCN(Cc3ccccc3)CC2)cc1 | inactive |

| SMILES | outcome |
| --- | --- |
| O=C(NN=C1C2CC3CC1CC(Cl)(C3)C2)c1cccs1 | inactive |
| Cc1ccc(NC(=O)C2COc3ccccc3O2)nc1 (stereo not drawn) | inactive |
| CCC(=O)N/N=C/c1ccc(-c2ccc(Cl)cc2)o1 | inactive |
| Cc1cccc(C)c1N1C(=O)CC(N2CCSCC2)C1=O (stereo not drawn) | inactive |
| CCCCCCCC(=O)N/N=C(/C)c1c(O)cc(C)oc1=O | inactive |
| Cc1cc(CN(C)C)c(O)c(C2(C)CCCCC2)c1 | inactive |
| COc1ccccc1C(c1nnnn1Cc1ccccc1)N1CCC(C(N)=O)CC1 (stereo not drawn) | inactive |
| O=C(N/N=C/c1ccc[nH]1)c1ccc2c(c1)OCO2 | inactive |
| O=C(NCc1cccs1)c1ccc(Br)o1 | inactive |
| O=C(CC1CC2CCC1C2)NCc1cccs1 (stereo not drawn) | inactive |
| Cc1cc(C(=O)N/N=C/c2cccc(Cl)c2Cl)no1 | inactive |
| CC(C)c1cc(C(=O)N/N=C/C=C/c2ccccc2)n[nH]1 | inactive |
| O=C(N/N=C/c1cc(Br)cc(Cl)c1O)c1ccc2c(c1)OCO2 | inactive |
| CC1(CCc2ccc3c(c2)OCO3)NC(=O)c2ccccc2N1 (stereo not drawn) | inactive |
| CC1=CC(=O)NP(=O)(Oc2ccc3ccccc3c2)N1 (stereo not drawn) | inactive |
| CC(=O)c1c(C)n(C)c2ccc(OC(=O)c3ccco3)cc12 | inactive |
| Cc1cc2cc(CNC(=O)COc3ccccc3)ccc2n1C | inactive |
| CCN(CC)CCNC(=O)c1[nH]c2ccc(OCc3ccccc3)cc2c1C | inactive |
| CCOc1ccc(-c2ccc(SCC)nn2)cc1 | inactive |
| Oc1ccccc1Nc1nc(NCC2CCCO2)c2ccccc2n1 (stereo not drawn) | inactive |
| CCCCCCC1CC(C)(C(=O)CNc2nncs2)OC1=O (stereo not drawn) | inactive |
| Cc1cc2nc(CSc3ccc(Cl)cc3)cc(=O)n2[nH]1 | inactive |
| O=C(c1nnc(-c2ccc(Cl)cc2)o1)C1CCCC1 | inactive |
| Cc1cc(C)c2sc(NC(=O)C3=COCCO3)nc2c1 | inactive |
| CN(C)Cc1ccccc1Sc1ccccc1Br | inactive |
| C(#CCN1CCOCC1)COCc1ccccc1 | inactive |
